Screens as filed in PubChem.
Rows were chosen to be rich in hits. Some 21% of all compounds tested hit in one or more screens of this group.
Pf growth 48h – Primary qHTS for delayed death inhibitors of the malarial parasite plastid, 48 hour incubation. AID 504832, 2011. actives 5.9% (n = 310,000). P. falciparum luciferase growth in erythrocytes, 48 h. Potency, µM (top dose mostly 28.7 µM), inactives show at the top dose activity change, negative = inhibition, actives largely listed as inhibitors; note: potency is the fitted concentration of half-maximal effect; % is set by controls: 0 for no effect and ±100 for the full control effect
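Luminescence readout; reporter = integrated firefly luciferase in P. falciparum. RBC culture at 2% hematocrit, 0.1% parasitemia final, 37 C/5% CO2; decreased signal taken as growth inhibition.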
FBPA Giardia inh – qHTS Assay for Inhibitors of Fructose-1,6-bisphosphate Aldolase from Giardia Lamblia; A8B2U2; purified Giardia FBPA; Potency, µM (highest dose often 59.6 µM), inactives show at the top dose activity, negative = inhibition, usual class: inhibitors; actives 0.71% (n = 290,000); note: potency is the fitted concentration of half-maximal effect; % is set by controls: 0 for no effect and ±100 for the full control effect; nearly all actives have a fitted effect of over 55% in size
Target sequence (A8B2U2 whole entry, looked up): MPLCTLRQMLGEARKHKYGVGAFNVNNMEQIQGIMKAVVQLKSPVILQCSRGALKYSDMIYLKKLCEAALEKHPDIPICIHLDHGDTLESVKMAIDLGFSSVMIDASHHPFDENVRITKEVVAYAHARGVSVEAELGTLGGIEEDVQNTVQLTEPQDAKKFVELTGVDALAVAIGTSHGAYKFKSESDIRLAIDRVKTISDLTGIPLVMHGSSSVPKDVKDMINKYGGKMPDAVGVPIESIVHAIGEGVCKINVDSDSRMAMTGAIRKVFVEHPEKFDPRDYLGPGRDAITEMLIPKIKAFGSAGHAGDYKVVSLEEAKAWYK
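40 nM FBPA preincubated 10 min at RT with compound (up to 57.5 uM final), then substrate plus GAPDH/TPI/NAD/arsenate coupling and diaphorase/resazurin added. Fluorescence read after 20 min at RT, 525/598 nm.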
NS1 inh – qHTS Assay for Inhibitors of Influenza NS1 Protein Function | AID 2326, 2010 | actives 0.4% (n = 270,000) | Potency, µM (titrated, usually from 46.1 µM), inactives show at the top dose activity, positive = more growth; calls by dose curve; note: potency is the fitted concentration of half-maximal effect; actives are rising curves; nearly all actives have a fitted effect of over 50% in size
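In this qHTS, NS1 from influenza A is expressed in budding yeast, where it slows growth. Cells are switched from glucose to 2% galactose medium (pH 6.0, -URA), treated with compound, and growth recovery is read at OD600.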
CHX counter – Cycloheximide Counterscreen for Small Molecule Inhibitors of Shiga Toxin. cell reporter, cycloheximide protein synthesis inhibition counterscreen. max response, %. actives 12% (n = 300,000); in the data active = max response mostly above about 13%, no sharp cut-off; inactive = mostly below about 14%; note: read at 38.3 µM for the half of the compounds with a filed dose; 0% is about no effect
Shiga toxin inh – A qHTS for Small Molecule Inhibitors of Shiga Toxin | inhibition, % at 38.7 µM | actives 9.2% (n = 290,000) | Vero cells, Shiga toxin protein synthesis inhibition reporter; in the data active = inhibition mostly above about 28%, no sharp cut-off; inactive = mostly below about 43%; note: 0% is about no effect
Pf growth 96h – Primary qHTS for delayed death inhibitors of the malarial parasite plastid, 96 hour incubation; actives 6.9% (n = 320,000); Potency, µM (series often up to 28.7 µM), for inactives: top-dose activity change, negative = inhibition, most hits filed as inhibitors; P. falciparum luciferase reporter growth, 96 h; note: potency is the fitted concentration of half-maximal effect; % is set by controls: 0 for no effect and ±100 for the full control effect
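Two parasite generations (96 h, 37 C, 5% CO2) of compound exposure in infected erythrocytes (0.05% parasitemia, 2% hematocrit). Luciferase-reporter P. falciparum; decreased luminescence indicates inhibited growth, aimed at apicoplast-acting delayed death.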
* hit, by the source's call; i = inactive; ? = inconclusive; . = no result given; [ ] = remark or other dose. Unless noted, calls come from the whole dose curve; as a rule, active = well fitted curve in the direction sought with a large enough effect; inconclusive = small, poorly fitted or top-dose-only effect, or another doubt; inactive = no such curve, though single readings can be large; an effect the other way counts as inactive or inconclusive.

SMILES	Pf growth 48h	FBPA Giardia inh	NS1 inh	CHX counter	Shiga toxin inh	Pf growth 96h
Cc1cccc(C)c1OCc1cc(C(=O)N2CCCCCCC2)no1	?	.	-30%	43*	49*	40%
CCc1ccc(/C=C/c2c([N+](=O)[O-])c(=O)n(C)c(=O)n2C)cc1	2.3µM*	3%	-11%	12	-3	38%
Cc1ccc(C)c(CSc2ccc3nnc(-c4ccccn4)n3n2)c1	13µM*	10%	.	1	-20	?
O=c1c2cn(Cc3ccc(F)cc3)c3ccc(F)cc3c-2nn1Cc1ccc(F)cc1	6%	2%	-1%	-3	4	2%
Cc1ccc(S(=O)(=O)N2CCOCC2)cc1C(=O)c1nccn1C	29%	0%	1%	-3	-4	-13%
O=C(C1CCCCN1S(=O)(=O)c1ccccc1)N1CCN(C(c2ccccc2)c2ccccc2)CC1 (stereo not given)	1.9µM*	3%	22%	3	13	1.9µM*
CCCN(CCC)C(=O)CC(c1ccccc1)c1ccc(C)cc1O (stereo not given)	.	1%	-6%	10	10	?
O=C(/C=C/Nc1ccccc1Oc1ccccc1)c1ccco1	10µM*	-9%	-6%	51*	119*	?
O=C(CC(c1ccccc1)c1ccccc1O)N1CCCC1 (stereo not given)	1%	-7%	-3%	7	4	.
O=C(N/N=C/C=C/c1ccccc1[N+](=O)[O-])c1ccncc1	46%	?	7%	-4	6	46%
CCCNC(=O)C(Cc1cccc(C#N)c1)NC(=O)c1ccc(C#N)cc1 (stereo not given)	19%	.	.	.	.	6%
CCOc1ccc(-c2cccc(NS(=O)(=O)c3ccc([N+](=O)[O-])cc3)c2)nn1	-15%	.	.	.	.	?
Nc1ccc(Sc2cc(Cl)nc(N)n2)cc1	-16%	-12%	11%	12	18	2%
O=C(Nc1ccncc1)c1ccc(-c2ccccc2)cc1	-14%	0%	.	36*	121*	?
O=C(O)c1ccc(NC(=O)c2cc3ccccc3o2)cc1	46%	-2%	-26%	21*	47	-23%
Cc1cccc(CN2CCC(CNC(=O)CSc3cc(=O)n(C)c4cc(Cl)ccc34)CC2)c1	-1%	3%	0%	-1	3	88%
Cc1ccc(N2CC(C(=O)Nc3nnc(SCCN4CCOCC4)s3)CC2=O)cc1C (stereo not given)	?	.	-3%	-2	-3	?
COc1ccc(CN2CCNC(=O)C2CC(=O)NCc2cnn(C)c2)cc1OC (stereo not given)	38%	-17%	6%	1	-4	?
O=C(O)CC/C(=C\c1cc([N+](=O)[O-])ccc1Cl)c1nc2ccccc2s1	-14%	18%	6%	-3	-7	3%
Cc1ccc2c(CN3CCOCC3)cc(=O)oc2c1	33%	5%	-2%	-2	-8	-12%
COc1ccc(C(=O)NCC2(c3ccccc3)CCCC2)c(OC)c1	13%[0.00184 µM]	-4%	-5%	-10	14	?
CCCCC(C)(C)[C@H](O)/C=C/[C@H]1[C@H](O)CC(=O)[C@@H]1C/C=C\CCCC(=O)O	.	2%	.	.	.	.
NC(Cc1nc2ccccc2[nH]1)c1ccc(Cl)cc1 (stereo not given)	7%	-26%	-4%	45*	81*	i
CC(C)n1cc(/C=C/c2cc[n+](C)cc2)c2ccccc21	0.52µM*	?	-8%	-2	-1	?
Cc1ccccc1/C=C/c1nc2ccccc2c(=O)[nH]1	253%	0%	-1%	45*	84*	97%
CCN(CC)C(=O)CCCOc1ccc(Cl)cc1Cl	47%	-1%	-81%	33	91*	-28%
Cc1ccc(F)c([C@H]2C3C=CCC(c4ccccc4)C3C(=O)N2Cc2ccccc2)c1 (stereo not given in full)	12µM*	0%	-6%	-4	-7	?
COc1ccc(-c2nnc3n2N=C(c2c(OC)cccc2OC)CS3)cc1OC	.	2%	.	-7	-9	.
